Source: PubChem BioAssay AID485346 (Sanford-Burnham Center for Chemical Genomics, 2010)
The whole screen tested about 330,000 compounds, of which about 10,000 (3%) were called active. For the sample, actives were picked, then their nearest neighbours and some compounds at random. Unmarked numbers belong to inactive results.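 How the source made its calls: active means inhibition of at least 50% at 8 µM in the primary screen; inactive means the rest.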

molecular target: Protein Mdm4 (Homo sapiens) + E3 ubiquitin-protein ligase Mdm2 (Homo sapiens) (UniProt O15151+Q00987); experiment: inhibitors of human Mdm2-MdmX association, primary screen, cell-based, luminescence, split luciferase, SaOS-2, uHTS (AID 485346); conditions: SaOS-2 split-luciferase Mdm2/MdmX complementation, at 8 µM, active compounds read high
Sequence (O15151 whole entry, looked up): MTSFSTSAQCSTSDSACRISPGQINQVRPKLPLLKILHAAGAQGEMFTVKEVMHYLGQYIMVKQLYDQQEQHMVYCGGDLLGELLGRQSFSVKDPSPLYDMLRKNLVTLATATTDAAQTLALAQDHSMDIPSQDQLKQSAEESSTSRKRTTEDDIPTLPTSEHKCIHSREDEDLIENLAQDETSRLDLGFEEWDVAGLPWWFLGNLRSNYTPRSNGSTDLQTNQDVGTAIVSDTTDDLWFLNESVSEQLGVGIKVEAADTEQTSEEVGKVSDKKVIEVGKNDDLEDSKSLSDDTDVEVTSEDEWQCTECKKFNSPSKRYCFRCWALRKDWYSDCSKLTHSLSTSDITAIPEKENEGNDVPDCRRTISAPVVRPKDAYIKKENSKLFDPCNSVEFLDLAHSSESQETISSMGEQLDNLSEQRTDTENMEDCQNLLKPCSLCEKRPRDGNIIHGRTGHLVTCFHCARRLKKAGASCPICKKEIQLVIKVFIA
Sequence (Q00987 whole entry, looked up): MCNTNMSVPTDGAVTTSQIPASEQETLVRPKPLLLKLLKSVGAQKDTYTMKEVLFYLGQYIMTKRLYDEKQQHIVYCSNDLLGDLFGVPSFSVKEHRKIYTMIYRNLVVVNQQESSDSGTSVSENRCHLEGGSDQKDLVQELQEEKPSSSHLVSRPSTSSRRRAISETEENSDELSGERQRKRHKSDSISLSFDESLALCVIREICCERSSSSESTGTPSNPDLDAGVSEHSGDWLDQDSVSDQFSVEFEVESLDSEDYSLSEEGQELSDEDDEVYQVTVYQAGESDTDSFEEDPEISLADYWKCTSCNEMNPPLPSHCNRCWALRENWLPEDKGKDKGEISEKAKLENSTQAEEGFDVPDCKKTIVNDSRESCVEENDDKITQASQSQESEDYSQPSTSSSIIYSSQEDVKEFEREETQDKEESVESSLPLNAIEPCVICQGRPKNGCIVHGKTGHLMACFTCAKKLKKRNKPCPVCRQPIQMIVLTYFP

Compared with `O=S(=O)(O)Oc1c[nH]c2ccccc12`, `O=C(CNC(=O)c1ccccc1F)OCC(=O)c1c[nH]c2ccccc12` is lower in inhibition: 12.5% for the first, 6.82% for the second.

Going from `O=C(Nc1ccc2c(c1)nc1n2CCCCC1)c1cc(S(=O)(=O)N2CCOCC2)ccc1Cl` to `CCn1c2ccccc2c2cc(NC(=O)COC(=O)c3cc(S(=O)(=O)N4CCCCC4)ccc3Cl)ccc21`, the inhibition rises from 4.51% to 17.9%.

First: O=C(CN(c1cccc(Cl)c1)S(=O)(=O)c1ccccc1)NN=C1CCCC1
Second: Cc1cccc(NC(=O)c2cccc(S(=O)(=O)N3CCCC3)c2)n1
The inhibition of the first is lower: -14% for the first, -8.96% for the second.

Going from `CSc1ccc(-c2c(C#N)c(N)nc3c2c(C)nn3-c2ccccc2)cc1` to `COc1ccccc1-c1c(C#N)c(N)nc2c1CCC2`, the inhibition falls from 40.5% to -4.18%.

First: Cc1ccc(NC(=O)C(=O)NCC2CCN(C(=O)c3cccc([N+](=O)[O-])c3)CC2)cc1
Second: Cc1ccc(S(=O)(=O)Nc2ccc(F)c(S(=O)(=O)N3CCOCC3)c2)cc1
The inhibition of the first is lower: -4.26% for the first, 29.4% for the second.

Going from `CCOc1ccc(-n2cnc3c(=O)[nH]c(N)nc32)cc1` to `CCOc1ccc(/C=C2\SC(=S)N(NC(=O)c3ccncc3)C2=O)cc1OC`, the inhibition falls from -4.14% to -7.45%.

Compared with `CCN(C[C@H]1N[C@@](Cc2ccccc2)(C(=O)OC)[C@H]2C(=O)N(Cc3ccccc3)C(=O)[C@@H]12)C(=O)c1ccc(C)cc1`, `Cc1cccc([C@@H]2[C@@H]3C(=O)N(Cc4ccccc4)C(=O)[C@@H]3[C@]3(Cc4ccc(Cl)cc4)C(=O)N(c4cccc(Cl)c4)C(=O)N23)c1` is higher in inhibition: 0.772% for the first, 8.94% for the second.

First: CC(C)(C)N1C(=O)[C@H]2[C@@H](c3ccc(Br)cc3)N3C(=O)N(c4cccc(Cl)c4)C(=O)[C@@]3(C)[C@H]2C1=O
Second: Cn1c(=O)n(C)c2cc(/C=N/NC(=O)c3cccc(Br)c3)ccc21
The inhibition of the first is lower: 10.7% for the first, 19.4% for the second.

First: O=C(Nc1ccc2c(c1)OCO2)c1ccc(N2C(=O)c3ccccc3C2=O)cc1
Second: CC(C)C(=O)Nc1cccc(C(=O)Nc2ccc3c(c2)OCO3)c1
The inhibition of the first is higher: 8.21% for the first, -105% for the second.

Going from `COc1cccc(OC)c1C(=O)Nc1ccc2c(c1)n(C)c(=O)n2C` to `COc1ccc(/C=C2\SC(=S)N(CCC(=O)Nc3cccc(C(=O)O)c3)C2=O)cc1OC`, the inhibition falls from 6.22% to 0.635%.

Compared with `CC1(C)C=Cc2c(ccc3c2OC[C@@H](c2ccc(O)cc2O)C3)O1`, `Cc1ccc(/C=C2\SC(=S)N(CCC(=O)Nc3ccc(O)cc3)C2=O)cc1` is higher in inhibition: -97.4% for the first, 20.5% for the second.

Compared with `Cc1c(NC(=O)CSc2nnc(-c3cccnc3)n2N)c(=O)n(-c2ccccc2)n1C`, `Cc1c(NC(=O)CSc2nnnn2-c2ccc(C(=O)O)cc2)c(=O)n(-c2ccccc2)n1C` is higher in inhibition: -18.9% for the first, 11% for the second.

First: Cc1ccc(NC(=O)c2nc[nH]c2C(=O)N[C@@H](CCCCNC(=O)OC(C)(C)C)C(=O)OC(C)(C)C)cc1
Second: CCOC(=O)c1ccc(NC(=O)c2nc[nH]c2C(=O)NCc2ccccc2)cc1
The inhibition of the first is lower: 31.7% for the first, 33.2% for the second.

First: O=C(Nc1cccnc1)c1noc2c1CCCCC2
Second: COc1cccc(-c2cc3nc4c(c(N5CCC6(CC5)OCCO6)n3n2)CCCC4)c1
The inhibition of the first is lower: 3.42% for the first, 22.2% for the second.

Compared with `O=C(CCN1C(=O)/C(=C/c2cccs2)SC1=S)NNC(=O)c1cccc(O)c1`, `CC(C(=O)Nc1ccc(O)c(C(=O)O)c1)N1C(=O)/C(=C/c2cccs2)SC1=S` (configuration not stated) is higher in inhibition: -31.2% for the first, 7.51% for the second.

First: Cc1ccc(/C=C2/SC(=S)N(CCC(=O)NCCCN3CCOCC3)C2=O)cc1
Second: C=CCOc1ccc(/C=C2\SC(=S)N(CCC(=O)O)C2=O)cc1
The inhibition of the first is lower: -3.05% for the first, 42% for the second.

Going from `COc1ccc(/C=C2/SC(=O)N(CCCCCC(=O)Nc3ccccc3C(=O)O)C2=S)cc1` to `CC(=O)Nc1ccc(S(=O)(=O)Nc2nc3n(n2)C(c2ccccc2)CC(=O)N3)cc1` (configuration not stated), the inhibition rises from -4.65% to 12.5%.

First: Cc1csc(NC(=O)C2CCN(S(=O)(=O)c3ccccc3)CC2)n1
Second: CC(=O)NC12CC3CC(C1)CC(C(=O)N1CCN(S(=O)(=O)c4cccs4)CC1)(C3)C2
The inhibition of the first is lower: -1.69% for the first, 14.8% for the second.

Going from `Cc1ccc2c(C)c(C(=O)N(C)CCC3CCCCO3)oc2c1C` (configuration not stated) to `Cc1c(C(=O)NCC(c2ccco2)N2CCCC2)oc2ccc(Cl)cc12` (configuration not stated), the inhibition falls from 27.9% to 21%.

First: Cc1ccc(Nc2nc(CSc3nnc(-c4ccncc4)n3-c3ccccc3C)cs2)cc1
Second: COc1ccccc1CN(C)C(=O)C1(c2ccc(Cl)cc2)CC1
The inhibition of the first is higher: 38.1% for the first, 14.8% for the second.

For `CCCCCOC(=O)C1=C(C)Nc2nnnn2C1c1ccc(OC)c(OC)c1OC` (configuration not stated), the inhibition was -18%.

With `CSc1nc(N)c(C#N)c(-c2ccccc2Cl)c1C#N` the inhibition was 58.4% (active).
In the case of `CCn1c(O)c(N=NC(=O)c2cccc(S(=O)(=O)N3CCCCC3)c2)c2ccccc21`, the inhibition is reported as 51% (active).
`Cc1cccc([C@@H]2[C@@H]3C(=O)N(Cc4ccccc4)C(=O)[C@@H]3[C@]3(C)C(=O)N(c4ccc(Br)cc4)C(=O)N23)c1` was tested, and the inhibition was 53.1% (active).
In the case of `Cn1c(=O)n(C)c2cc(C(=O)Nc3ccc4c(c3)OCO4)ccc21`, the inhibition is reported as 60.2% (active).
With `Cn1c(=O)n(C)c2cc(C(=O)Nc3ccc(Br)cc3)ccc21` the inhibition was 56.8% (active).
In the case of `Cc1c(NC(=O)CSc2cccc3cccnc23)c(=O)n(-c2ccccc2)n1C`, the inhibition is reported as 65.2% (active).
With `CCOC(=O)c1ccc(NC(=O)c2nc[nH]c2C(=O)N[C@@H](CCCCNC(=O)OC(C)(C)C)C(=O)OC(C)(C)C)cc1` the inhibition was 53.6% (active).
With `O=C(CCCN1C(=O)/C(=C/c2ccccc2)SC1=S)Nc1ccc(O)cc1` the inhibition was 94.8% (active).
In the case of `COc1ccc(/C=C2\SC(=S)N(CCC(=O)Nc3ccccn3)C2=O)cc1OC`, the inhibition is reported as 76.7% (active).
With `O=C(CCCN1C(=O)/C(=C\c2ccccc2)SC1=S)Nc1ccccc1O` the inhibition was 79.6% (active).
With `O=C(CCCN1C(=O)/C(=C/c2cccs2)SC1=S)Nc1ccc(O)cc1` the inhibition was 62.6% (active).
